Records with an inconclusive call do not appear. The source made the active and inactive calls. Calls follow the shape of the dose curve; as a rule, active = well fitted activation curve with a large enough effect; inconclusive = small, poorly fitted or top-dose-only effect; inactive = flat fitted curve, though single readings scatter.
Test: qHTS for Inhibitors of Cell Surface uPA Generation: FP59 Counterscreen for Cherry-picked Compounds; as to activity (protection from FP59): 0% is about no effect
Details: FP59 anthrax toxin cytotoxicity counterscreen, cells; series mostly up to 115 µM; activity (protection from FP59): at the top concentration
Potency is read from the fitted curve at half-maximal effect.

Row | SMILES | activity (protection from FP59) | Potency
1 | COc1cc(NC(=O)CSc2nnc3ccc(-c4ccncc4)nn23)cc(OC)c1 | -1.37% (inactive) | –
2 | CC(=O)NCCc1cnc[nH]1 | -1.32% (inactive) | –
3 | CCN(C(=O)c1c(C)noc1C)c1c(N)n(Cc2ccccc2)c(=O)[nH]c1=O | -1.27% (inactive) | –
4 | CCOc1ccc(CCNC(=O)Cc2ccc(NC3=NC4CS(=O)(=O)CC4S3)cc2)cc1OCC (stereo not given) | 3.36% (inactive) | –
5 | Cc1ccc(C)c(N2N=C(C(=O)N(CC(C)C)c3c(N)n(Cc4ccccc4)c(=O)[nH]c3=O)CCC2=O)c1 | -1.04% (inactive) | –
6 | CCOC(=O)c1c(NC(=O)COc2ccccc2C#N)sc2c1CC(C)(C)NC2(C)C | -1.65% (inactive) | –
7 | CC[C@]1(C(=O)OC)[C@H]2C(=O)N(C)C(=O)[C@H]2[C@H]2CN(C)C(=NC3CCCCC3)N21 | 0.0361% (inactive) | –
8 | CCC(CC)Nc1ccc(C(CC(N)=O)NC(=O)Cc2ccc(Br)cc2)cc1[N+](=O)[O-] (stereo not given) | -0.93% (inactive) | –
9 | COC(=O)Cc1c(C)c2ccc(OCC(=O)N3CCCC(C)C3)c(C)c2oc1=O (stereo not given) | -1.33% (inactive) | –
10 | CCCCn1c(N)c(N(CCC(C)C)C(=O)c2sc3nc4n(c(=O)c3c2C)CCC4)c(=O)[nH]c1=O | -1.37% (inactive) | –
11 | O=S(=O)(/N=C(/c1ccccc1)N1CCOCC1)c1ccc(F)cc1F | -1.28% (inactive) | –
12 | O=C(NC1CC1)C1CCCN(C(=O)NC2CCCCC2)C1 (stereo not given) | -1.52% (inactive) | –
13 | O=C(NNC(=O)c1ncc(Cl)c(Cl)c1Cl)c1ccc(F)cc1 | 0.837% (inactive) | –
14 | CC(C)c1ccc(NC(=O)COc2ccc(S(=O)(=O)N3CCOCC3)cc2)cc1 | -1.43% (inactive) | –
15 | CC(=O)Nc1c2c(nn1-c1cccc(C)c1)CSC2 | -1.26% (inactive) | –
16 | CSCC[C@H](NC(=O)[C@H](Cc1ccccc1)n1c(=O)[nH]c2ccccc2c1=O)C(=O)N1CCC[C@@H]1C(=O)O | -1.24% (inactive) | –
17 | O=C(O)c1ccc(-c2ccc(/C=C3\NC(=O)N(Cc4ccc(Cl)cc4)C3=O)o2)cc1 | -1.13% (inactive) | –
18 | CCOC(=O)C1=C(CN2CCN(C(=O)c3ccco3)CC2)NC(=O)NC1c1ccccc1 (stereo not given) | -0.369% (inactive) | –
19 | CCc1ccccc1NC(=O)CN(C)C(=O)CSc1nnc(Nc2cccc(C)c2C)s1 | -0.108% (inactive) | –
20 | CCCCCN(C(=O)CCC(=O)OCCOc1cccc(Cl)c1)c1c(N)n(CCCC)c(=O)[nH]c1=O | -1.02% (inactive) | –

Row | SMILES | activity (protection from FP59) | Potency
21 | COc1ccc(-c2csc(NC(C)c3nc4cc(C(=O)NCCCO)ccc4n3Cc3ccc(C)cc3)n2)cc1 (stereo not given) | 7.96% (inactive) | –
22 | CCOC(=O)Cn1c(=O)cc(C)c2cccc(C)c21 | -1.08% (inactive) | –
23 | O=C1C=CC(O)(c2cc(=O)c3c(O)cc(O)cc3o2)C=C1 | – | 14.7 µM (active)
24 | CC(=O)n1cc(/C=N/NC(=O)c2ccc([N+](=O)[O-])cc2)c2ccccc21 | -1.52% (inactive) | –
25 | COCCN(C(=O)CSc1nnc(-c2ccncc2)n1C)c1c(N)n(CC(C)C)c(=O)[nH]c1=O | -1.31% (inactive) | –
26 | CC1(c2cccc([N+](=O)[O-])c2)CC(C)(C)N(C(=O)c2ccccc2)c2ccccc21 (stereo not given) | 3.03% (inactive) | –
27 | CCN(CC)S(=O)(=O)c1ccc(C(=O)Nc2nnc(COC)o2)cc1 | -0.922% (inactive) | –
28 | CC1CCCCN1C(=O)CSc1nc2ncccc2[nH]1 (stereo not given) | -0.554% (inactive) | –
29 | O=C(Nc1ccc(S(=O)(=O)N2CCOCC2)cc1)c1cc(-c2ccccc2O)n[nH]1 | -1.42% (inactive) | –
30 | CCOc1ccc(NC(=S)N2CCC(c3ccc(C)cc3)C2)cc1 (stereo not given) | -1.14% (inactive) | –
31 | COCCN1C(=O)C(=O)/C(=C(/O)c2ccc(S(=O)(=O)N3CCOCC3)cc2)C1c1cccc([N+](=O)[O-])c1 (stereo not given) | -1.51% (inactive) | –
32 | O=C(c1cccc(F)c1)N1CCN(Cc2cccc(Br)c2)CC1 | -0.552% (inactive) | –
33 | COc1ccc(C)cc1NC(=O)CSCc1cc(=O)n2c(C)csc2n1 | -1.12% (inactive) | –
34 | C=CC[n+]1c(/C=C/c2ccc(OC(C)=O)c(OC)c2)ccc2ccccc21 | -1.44% (inactive) | –
35 | Cn1c(C2CCCCC2)nc2cc(N)ccc21 | -1.49% (inactive) | –
36 | COC(=O)c1ccc(CN2CCCC(CNC(=O)Cc3ccc(OC)cc3)C2)cc1 (stereo not given) | -1.35% (inactive) | –
37 | Cc1ccccc1S(=O)Cc1ccc(C(=O)N2CCN(C(=O)c3ccco3)CC2)o1 (stereo not given) | -1.44% (inactive) | –
38 | Cc1[nH]c2ccccc2c1C(=O)C(C)OC(=O)c1ccccc1NCCO (stereo not given) | 0.319% (inactive) | –
39 | COc1ccc(CCNC(=O)Cn2c(=O)n(-c3cc(F)ccc3F)c(=O)c3sccc32)cc1OC | -1.16% (inactive) | –
40 | O=C(C[n+]1ccccc1)Nc1ccccc1C(F)(F)F | -1.29% (inactive) | –

From PubChem BioAssay AID720517 (National Center for Advancing Translational Sciences (NCATS), 2013)
